We go through 32 sequences from publication PMC7862700, “An all-to-all approach to the identification of sequence-specific readers for epigenetic DNA modifications on cytosine”.

Holding throughout (experiment): DAPPL (digital affinity profiling via proximity ligation, sequencing); 10 mM Tris-HCl pH 7.5, 50 mM NaCl, 1 mM DTT, 4% glycerol, room temperature, 30 min; GST-TFs on glutathione beads, 16-mer random dsDNA library, 0.1% formaldehyde crosslink after washing; high values mean tight binding
Details in all cases: protein: recombinant; tags: N-terminal GST; dsDNA, one strand shown

One test has as its target T1, ELK4 (Homo sapiens, UniProt P28324-2 1-405).
T1 sequence: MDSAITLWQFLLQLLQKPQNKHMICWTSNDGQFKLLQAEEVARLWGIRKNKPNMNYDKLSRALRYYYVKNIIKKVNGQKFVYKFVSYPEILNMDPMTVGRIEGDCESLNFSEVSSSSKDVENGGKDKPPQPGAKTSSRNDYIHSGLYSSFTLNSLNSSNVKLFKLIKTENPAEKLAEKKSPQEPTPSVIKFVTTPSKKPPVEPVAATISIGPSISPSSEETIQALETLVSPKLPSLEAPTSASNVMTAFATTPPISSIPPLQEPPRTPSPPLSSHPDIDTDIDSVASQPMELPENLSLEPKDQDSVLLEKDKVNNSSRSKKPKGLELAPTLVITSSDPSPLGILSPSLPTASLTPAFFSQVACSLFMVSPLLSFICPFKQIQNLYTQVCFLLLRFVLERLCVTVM
Put shortly: (§1)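 A tag-only sample was pooled with DNA-barcoded human transcription factors that had been expressed in yeast as GST fusions and captured on glutathione beads. The pools were incubated for 30 min at room temperature with 200 nmole of a random double-stranded 16-mer DNA library in Tris/NaCl/DTT/glycerol buffer, then washed, crosslinked with 0.1% formaldehyde, proximity-ligated (BsaI/T4 ligase, 1 h, 37 °C), PCR-amplified and sequenced on an Illumina NextSeq500. Binding signal is each hexamer's read frequency for a factor divided by its frequency for the tag-only sample.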

In another test the target is T2, ELF3 (Homo sapiens, UniProt P78545 1-371).
T2 sequence: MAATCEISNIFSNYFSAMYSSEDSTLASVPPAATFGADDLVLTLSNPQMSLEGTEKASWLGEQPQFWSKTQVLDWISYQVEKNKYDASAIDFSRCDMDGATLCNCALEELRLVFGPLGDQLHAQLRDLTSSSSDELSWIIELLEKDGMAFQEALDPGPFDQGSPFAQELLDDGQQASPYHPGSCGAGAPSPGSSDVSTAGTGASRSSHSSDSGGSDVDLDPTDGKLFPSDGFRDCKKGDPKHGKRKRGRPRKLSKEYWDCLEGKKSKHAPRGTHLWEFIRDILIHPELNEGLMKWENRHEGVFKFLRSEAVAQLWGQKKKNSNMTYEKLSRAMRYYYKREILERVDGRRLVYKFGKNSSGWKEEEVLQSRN
In outline:
as §1

The next test has as its target T3, SPDEF (Homo sapiens, UniProt O95238 1-335).
T3 sequence: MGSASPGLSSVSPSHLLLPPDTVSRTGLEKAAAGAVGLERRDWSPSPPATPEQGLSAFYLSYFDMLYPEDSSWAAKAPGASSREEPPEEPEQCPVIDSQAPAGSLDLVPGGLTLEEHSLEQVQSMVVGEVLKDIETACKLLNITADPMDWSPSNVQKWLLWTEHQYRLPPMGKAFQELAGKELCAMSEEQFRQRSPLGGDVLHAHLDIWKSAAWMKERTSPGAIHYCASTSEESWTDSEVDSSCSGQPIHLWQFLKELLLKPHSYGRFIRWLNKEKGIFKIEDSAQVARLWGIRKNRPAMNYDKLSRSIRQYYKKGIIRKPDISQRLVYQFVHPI
Put shortly:
as §1

The target of a further test is T4, ETV7 (Homo sapiens, UniProt Q9Y603 1-341).
T4 sequence: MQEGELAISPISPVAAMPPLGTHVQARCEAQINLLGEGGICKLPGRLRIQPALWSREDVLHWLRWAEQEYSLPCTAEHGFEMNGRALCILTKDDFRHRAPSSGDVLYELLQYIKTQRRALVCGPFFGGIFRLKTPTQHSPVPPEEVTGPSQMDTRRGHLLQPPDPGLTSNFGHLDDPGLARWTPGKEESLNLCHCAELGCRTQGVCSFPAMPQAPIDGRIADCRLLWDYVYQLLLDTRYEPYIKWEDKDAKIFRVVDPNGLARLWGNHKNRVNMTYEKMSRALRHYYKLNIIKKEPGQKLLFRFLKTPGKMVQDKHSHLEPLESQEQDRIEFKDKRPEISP
In outline: as §1

Another test has as its target CRX (Homo sapiens, UniProt O43186 1-299). In outline: as §1
The next test deals with T5, ETV2 (Homo sapiens, UniProt O00321 1-342).
T5 sequence: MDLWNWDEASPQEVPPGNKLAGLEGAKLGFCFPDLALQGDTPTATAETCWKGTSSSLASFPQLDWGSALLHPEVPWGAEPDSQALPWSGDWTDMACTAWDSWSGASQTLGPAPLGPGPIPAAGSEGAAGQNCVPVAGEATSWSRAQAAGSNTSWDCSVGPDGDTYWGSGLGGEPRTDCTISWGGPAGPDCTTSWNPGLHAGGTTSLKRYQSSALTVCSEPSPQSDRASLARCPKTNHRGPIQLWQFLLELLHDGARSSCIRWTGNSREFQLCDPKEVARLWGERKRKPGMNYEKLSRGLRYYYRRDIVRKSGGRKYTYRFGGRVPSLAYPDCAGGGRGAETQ
In outline: as §1

CRX, sequence (O43186 whole entry): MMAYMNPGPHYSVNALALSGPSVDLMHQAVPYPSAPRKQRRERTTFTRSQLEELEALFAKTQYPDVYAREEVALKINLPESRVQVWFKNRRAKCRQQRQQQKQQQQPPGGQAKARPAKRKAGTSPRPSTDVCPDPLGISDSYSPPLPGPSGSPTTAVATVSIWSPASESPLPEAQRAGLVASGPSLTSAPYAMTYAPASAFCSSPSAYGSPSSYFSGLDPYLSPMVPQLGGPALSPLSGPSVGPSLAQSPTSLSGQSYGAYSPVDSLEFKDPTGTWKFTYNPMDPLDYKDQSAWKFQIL

As for CGGCCT, the binding signal was 1.13 fold enrichment (6-mer frequency, TF over GST control) with ELK4; 1.03 fold enrichment (6-mer frequency, TF over GST control) with ELF3; 1.12 fold enrichment (6-mer frequency, TF over GST control) with SPDEF; 1.23 fold enrichment (6-mer frequency, TF over GST control) with ETV7.

For TTGGTC, the binding signal with ELK4 is 1.15 fold enrichment (6-mer frequency, TF over GST control); with SPDEF, 1.06 fold enrichment (6-mer frequency, TF over GST control); with ETV7, 1.18 fold enrichment (6-mer frequency, TF over GST control).

On to GTTGAT, for which the binding signal with ELK4 was 1.17 fold enrichment (6-mer frequency, TF over GST control); with CRX it was 1.1 fold enrichment (6-mer frequency, TF over GST control); with SPDEF it was 1.07 fold enrichment (6-mer frequency, TF over GST control).

With CATCGC, the binding signal with ELK4 was 1.14 fold enrichment (6-mer frequency, TF over GST control); with ETV7, 1.11 fold enrichment (6-mer frequency, TF over GST control).

With AAGGCA, the binding signal was 1.03 fold enrichment (6-mer frequency, TF over GST control) with ELK4 and 1.05 fold enrichment (6-mer frequency, TF over GST control) in the test with ETV7.

As for AAAGCG, the binding signal is 1.25 fold enrichment (6-mer frequency, TF over GST control) with ELK4; 1.06 fold enrichment (6-mer frequency, TF over GST control) with ETV2; 1.14 fold enrichment (6-mer frequency, TF over GST control) with ELF3; 1.14 fold enrichment (6-mer frequency, TF over GST control) in the test with CRX; 1.03 fold enrichment (6-mer frequency, TF over GST control) with SPDEF; 1.11 fold enrichment (6-mer frequency, TF over GST control) with ETV7.

Consider GCCCAC, for which the binding signal was 1 fold enrichment (6-mer frequency, TF over GST control) with ELK4; 1.03 fold enrichment (6-mer frequency, TF over GST control) with ELF3; 1.06 fold enrichment (6-mer frequency, TF over GST control) with SPDEF.

In the case of ACATGG, the binding signal with ELK4 was 1.22 fold enrichment (6-mer frequency, TF over GST control); with ELF3, 1.17 fold enrichment (6-mer frequency, TF over GST control); with ETV7, 1.08 fold enrichment (6-mer frequency, TF over GST control).

Regarding TGGTCA, the binding signal was 1.04 fold enrichment (6-mer frequency, TF over GST control) with ELK4 and 1.1 fold enrichment (6-mer frequency, TF over GST control) with ELF3.

In the case of ACGTTG, the binding signal with ELK4 is 1.12 fold enrichment (6-mer frequency, TF over GST control); with SPDEF, 1.17 fold enrichment (6-mer frequency, TF over GST control); with ETV7, 1.1 fold enrichment (6-mer frequency, TF over GST control).

For GGTTTT, the binding signal is 1.03 fold enrichment (6-mer frequency, TF over GST control) in the test with ELK4; 1.2 fold enrichment (6-mer frequency, TF over GST control) with ETV2; 1.14 fold enrichment (6-mer frequency, TF over GST control) in the test with ELF3; 1.19 fold enrichment (6-mer frequency, TF over GST control) with CRX; 1.07 fold enrichment (6-mer frequency, TF over GST control) with SPDEF; 1.1 fold enrichment (6-mer frequency, TF over GST control) in the test with ETV7.

Consider ATGCCG, for which the binding signal was 1.15 fold enrichment (6-mer frequency, TF over GST control) with ELK4 and 1.13 fold enrichment (6-mer frequency, TF over GST control) with SPDEF.

On to CCATGC, for which the binding signal with ELK4 is 1.13 fold enrichment (6-mer frequency, TF over GST control); with ELF3 it was 1.18 fold enrichment (6-mer frequency, TF over GST control); with SPDEF it was 1.06 fold enrichment (6-mer frequency, TF over GST control); with ETV7, 1.1 fold enrichment (6-mer frequency, TF over GST control).

Consider TGCCAA, for which the binding signal with ELK4 is 1.06 fold enrichment (6-mer frequency, TF over GST control); with ELF3 it was 1.17 fold enrichment (6-mer frequency, TF over GST control); in the test with SPDEF it was 1.08 fold enrichment (6-mer frequency, TF over GST control); with ETV7, 1.01 fold enrichment (6-mer frequency, TF over GST control).

Regarding TGGTGC, the binding signal with ELK4 is 1.14 fold enrichment (6-mer frequency, TF over GST control); with SPDEF, 1.19 fold enrichment (6-mer frequency, TF over GST control); with ETV7 it was 1.07 fold enrichment (6-mer frequency, TF over GST control).

For the sequence TCAACA, the binding signal in the test with ELK4 is 1.03 fold enrichment (6-mer frequency, TF over GST control); with ELF3, 1.12 fold enrichment (6-mer frequency, TF over GST control); in the test with SPDEF, 1.07 fold enrichment (6-mer frequency, TF over GST control).

Regarding GTCCCA, the binding signal was 1.13 fold enrichment (6-mer frequency, TF over GST control) with ELK4; 1.08 fold enrichment (6-mer frequency, TF over GST control) with ELF3; 1.13 fold enrichment (6-mer frequency, TF over GST control) with ETV7.

As to CCACCT, the binding signal with ELK4 was 1.21 fold enrichment (6-mer frequency, TF over GST control); with ELF3, 1.3 fold enrichment (6-mer frequency, TF over GST control); in the test with SPDEF, 1.19 fold enrichment (6-mer frequency, TF over GST control).

Take GCGCGC: the binding signal in the test with ELK4 is 1.1 fold enrichment (6-mer frequency, TF over GST control); with ELF3, 1.05 fold enrichment (6-mer frequency, TF over GST control); in the test with ETV7, 1.05 fold enrichment (6-mer frequency, TF over GST control).

With ACCACC, the binding signal in the test with ELK4 is 1.16 fold enrichment (6-mer frequency, TF over GST control); in the test with ELF3, 1.21 fold enrichment (6-mer frequency, TF over GST control); in the test with SPDEF, 1.17 fold enrichment (6-mer frequency, TF over GST control).

On to CATCCA, for which the binding signal with ELK4 was 1.07 fold enrichment (6-mer frequency, TF over GST control).

For the sequence CCACAC, the binding signal was 1.04 fold enrichment (6-mer frequency, TF over GST control) in the test with ELK4 and 1.13 fold enrichment (6-mer frequency, TF over GST control) with SPDEF.

Consider CCGCTG, for which the binding signal with ELK4 was 1.2 fold enrichment (6-mer frequency, TF over GST control); with ELF3, 1.01 fold enrichment (6-mer frequency, TF over GST control); with SPDEF, 1.01 fold enrichment (6-mer frequency, TF over GST control); in the test with ETV7 it was 1.16 fold enrichment (6-mer frequency, TF over GST control).

As to CATACG, the binding signal with ELK4 was 1.07 fold enrichment (6-mer frequency, TF over GST control); with ELF3, 1.07 fold enrichment (6-mer frequency, TF over GST control); with SPDEF, 1.1 fold enrichment (6-mer frequency, TF over GST control).

For ACCACA, the binding signal is 1.13 fold enrichment (6-mer frequency, TF over GST control) with ELK4 and 1.02 fold enrichment (6-mer frequency, TF over GST control) with ELF3.

As to AGCAAC, the binding signal in the test with ELK4 was 1.12 fold enrichment (6-mer frequency, TF over GST control); in the test with SPDEF, 1.08 fold enrichment (6-mer frequency, TF over GST control); with ETV7 it was 1.1 fold enrichment (6-mer frequency, TF over GST control).

For TTGCCG, the binding signal was 1 fold enrichment (6-mer frequency, TF over GST control) with ELK4; 1.09 fold enrichment (6-mer frequency, TF over GST control) with ELF3; 1.13 fold enrichment (6-mer frequency, TF over GST control) with SPDEF; 1.22 fold enrichment (6-mer frequency, TF over GST control) with ETV7.

Turning to GCCCCA, the binding signal in the test with ELK4 is 1.06 fold enrichment (6-mer frequency, TF over GST control); in the test with SPDEF, 1.03 fold enrichment (6-mer frequency, TF over GST control).

For the sequence CCGATG, the binding signal was 1.07 fold enrichment (6-mer frequency, TF over GST control) with ELK4; 1.11 fold enrichment (6-mer frequency, TF over GST control) with ELF3; 1.1 fold enrichment (6-mer frequency, TF over GST control) with ETV7.

For the sequence GGGTTC, the binding signal in the test with ELK4 is 1 fold enrichment (6-mer frequency, TF over GST control); with ELF3 it was 1.02 fold enrichment (6-mer frequency, TF over GST control); with SPDEF it was 1.14 fold enrichment (6-mer frequency, TF over GST control).

In the case of CGCCCG, the binding signal was 1.09 fold enrichment (6-mer frequency, TF over GST control) with ELK4; 1.14 fold enrichment (6-mer frequency, TF over GST control) with ELF3; 1.1 fold enrichment (6-mer frequency, TF over GST control) with SPDEF; 1.08 fold enrichment (6-mer frequency, TF over GST control) with ETV7.

In the case of TGCTGC, the binding signal was 1.22 fold enrichment (6-mer frequency, TF over GST control) with ELK4; 1.11 fold enrichment (6-mer frequency, TF over GST control) in the test with ELF3; 1.05 fold enrichment (6-mer frequency, TF over GST control) in the test with SPDEF; 1.1 fold enrichment (6-mer frequency, TF over GST control) in the test with ETV7.
